Screening results deposited in PubChem by National Center for Advancing Translational Sciences (NCATS).
HT1080-NT tox = qHTS for induction of synthetic lethality in tumor cells producing 2HG: qHTS for the HT-1080-NT fibrosarcoma cell line | hit rate 1.6% among 360,000 | HT-1080-NT fibrosarcoma viability, CellTiter-Glo ATP luminescence, 48 h | AID 686970, 2013 | Potency, µM (highest dose often 46.1 µM), without a hit: at the highest dose activity, negative = less viability, hits mostly cytotoxic;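 also: NT is the 2HG producing partner of a matched IDH1 knockdown line; potency is read from the fitted curve at half-maximal effect; 0% = DMSO-treated cells and -100% = media-only wells without cells; nearly all actives have a fitted effect of over 55% in size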
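A 48-hour cytotoxicity screen used HT-1080-NT cells plated 2 hours before compound delivery. ATP-based CellTiter-Glo luminescence measured viability, normalized to DMSO and no-cell controls.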
IL1B secr inh = qHTS for Inhibitors of Inflammasome Signaling: IL-1-beta AlphaLISA Primary Screen | THP-1 LPS/ATP IL-1B secretion, AlphaLISA, 16 h; stronger effect = lower value | activity change, % at 57.5 µM | hit rate 4.7% among 360,000 | AID 743279, 2014; in the data active = activity change below about -50%; inconclusive = mostly about -30% to -49%
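Secreted IL-1B measured by AlphaLISA bead assay after 16 h compound exposure of THP-1 cells; compounds (final up to 57.5 uM) added 1 h before LPS (250 ng/mL) and ATP (1.25 mM) stimulation; lower signal means less secretion.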
HT1080 IDH1KD tx = qHTS for induction of synthetic lethality in tumor cells producing 2HG: qHTS for the HT-1080-IDH1KD cell line. HT-1080 IDH1 knockdown viability, ATP luminescence, 48 h. Potency, µM (doses to about 46.1 µM), without a hit: at the top dose activity, negative = toxicity, usual class: cytotoxic. hit rate 2% among 360,000. AID 686971, 2013;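 also: potency is read from the fitted curve at half-maximal effect; 0% = DMSO wells and -100% = cell-free medium wells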
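Luminescent ATP read-out (CellTiter-Glo, 10 min at room temperature) after 48 h compound exposure at 37 °C gave viability of IDH1-knockdown HT-1080 cells. Activity was normalised to DMSO and cell-free wells, then fitted as concentration-response curves.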
DT40 TDP1 no CPT = qHTS for Inhibitors of human tyrosyl-DNA phosphodiesterase 1 (TDP1): qHTS in cells in absence of CPT | DT40 Tdp1-/- hTDP1 cells, no CPT, ATP luminescence, 48 h | Potency, µM (top dose mostly 46.2 µM), for inactives: at the highest dose activity change, negative = growth inhibition, hits mostly inhibitors | hit rate 15% among 420,000 | AID 686978, 2013; also: potency is read from the fitted curve at half-maximal effect; nearly all actives have a fitted effect of over 55% in size
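DT40 Tdp1-/-;hTDP1 cells, no CPT (DMSO vehicle only), 400 cells/well; compounds pin-transferred; ≥48 hr, 37 °C; CellTiter-Glo 30 min RT dark, luminescence read.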
DT40 TDP1 CPT = qHTS for Inhibitors of human tyrosyl-DNA phosphodiesterase 1 (TDP1): qHTS in cells in presence of CPT | chicken DT40 Tdp1-/-;hTDP1 cells + 20 nM CPT, ATP luminescence, 48 h | Potency, µM (doses to about 46.2 µM), without a hit: at the top dose activity change, negative = growth inhibition, most hits filed as inhibitors | hit rate 12% among 420,000; also: potency is read from the fitted curve at half-maximal effect; nearly all actives have a fitted effect of over 55% in size
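Cell growth measured by CellTiter-Glo luminescence after a minimum 48 h, 37 C compound exposure with 20 nM CPT in Tdp1-knockout DT40 cells stably expressing hTDP1, seeded 400/well; qHTS titration format.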
uPA surface inh = qHTS for Inhibitors of Cell Surface uPA Generation; Potency, µM (series often up to 38.3 µM), for inactives: at the top dose activity change, negative = inhibition, hits mostly inhibitors; cell surface uPA generation assay, qHTS; AID 540303, 2011; hit rate 0.31% among 330,000; active = well fitted inhibition curve with a large enough effect; inconclusive = small, poorly fitted or top-dose-only effect; inactive = no such curve, though single readings can be large or run the other way; tested in mouse RAW 264.7 cells; also: potency is read from the fitted curve at half-maximal effect; nearly all actives have a fitted effect of over 55% in size
Starred values were filed as active, the others as inactive; ? = inconclusive; nt = not tested or not shown; [ ] = dose if it differs, or a comment. Compounds with a hit are over-represented: about 19% of the library has one in this group of screens. Unless noted, calls follow the shape of the dose curve; as a rule, active = well fitted curve in the direction sought with a large enough effect; inconclusive = small, poorly fitted or top-dose-only effect, or another doubt; inactive = no such curve, though single readings can be large; an effect the other way counts as inactive or inconclusive. Unless noted, % is scaled to controls: 0 for no effect and ±100 for the full control effect.

SMILES	HT1080-NT tox	IL1B secr inh	HT1080 IDH1KD tx	DT40 TDP1 no CPT	DT40 TDP1 CPT	uPA surface inh
O=C(CSc1nc2ccccc2n1Cc1c(F)cccc1Cl)N1CCN(c2ccc(F)cc2)CC1	nt	nt	nt	-27%	-1%	nt
CCCCCCC(=O)NC(Nc1ccc(S(N)(=O)=O)cc1)C(Cl)(Cl)Cl (centres undefined)	-23%	-10	-21%	?	?	-1%
CCN(C(=O)c1cccn(Cc2ccccc2C)c1=O)c1ccccc1	nt	nt	nt	?	-5%	nt
COc1ccc(C#Cc2ccc3c(c2)c(=O)c2ccccc2n3C)cc1	3%	59	8%	18µM*	?	4%
O=C(Nc1ccc2c(c1)OCO2)C(=O)c1c[nH]c2ccccc12	?	-8	?	-8%	-9%	?
COCCNC(=O)C1(C)CCCN(Cc2noc(-c3ccccc3OC)n2)C1 (centres undefined)	?	-6	2%	?	?	nt
CCOC(=O)NN=C1c2ccccc2-c2ccccc21	-9%	-3	-19%	?	?	1%
C[C@H]1CN([C@@H](C)CO)C(=O)c2cccc(NC(=O)Nc3ccc(C(F)(F)F)cc3)c2O[C@@H]1CN(C)Cc1ccc(Cl)c(Cl)c1	?	0	?	3.7µM*	3.3µM*	?
CCCN1CCc2c(sc(NC(=O)c3ccc(S(=O)(=O)N(C)c4ccccc4)cc3)c2C(=O)NC)C1	?	-60*	?	?	?	-14%
COc1ccc(C(C#N)=Cc2cccc(OC)c2OC)cc1	-8%	6	-9%	23µM*	?	nt
Cc1ccc(NC(=S)NC(=O)c2cccs2)cc1F	-12%	4	-19%	7.3µM*	-108%	-2%
O=C(CSc1nccn(-c2ccc3c(c2)OCCO3)c1=O)Nc1ccccc1	2%	-6	-5%	?	?	3%
COc1ccccc1CNc1ccnc(-c2cccc(NS(C)(=O)=O)c2)n1	nt	nt	nt	-17%	?	nt
CCN(CC)c1ccc(Nc2nc(N3CCOCC3)c3ccccc3n2)cc1	11µM*	-111*	?	3.3µM*	4.6µM*	nt
CCCOC1CCCN(C(=O)CCc2nnc(-c3ccc4c(c3)OCO4)o2)C1 (centres undefined)	-1%	0	-1%	-9%	-29%	5%
CCOc1ccc(NS(=O)(=O)c2cc(NC(=O)c3ccc(C)cc3)ccc2Cl)cc1	2.3µM*	-3	3.7µM*	2.6µM*	3.7µM*	-6%
Cn1c(/C=C/c2ccc([N+](=O)[O-])o2)nc2ccccc2c1=O	?	-98*	?	0.26µM*	0.26µM*	-6%
Cc1cccc(C)c1NC(=O)C1C(c2ccc3c(c2)OCO3)=Nc2ccccc2N1C(=O)c1cccc(C(F)(F)F)c1 (centres undefined)	-15%	-57*	-3%	7.3µM*	7.3µM*	nt
Cc1ccc(-c2nc3ncccc3o2)cc1NC(=O)c1ccccc1	14%	-7	20%	-22%	-3%	-1%
CCn1c(SCC(=O)Nc2nc3ccc(OC)cc3s2)nc2c1c(=O)n(C)c(=O)n2C	1%	?	?	?	18µM*	nt
Cc1ccc(-n2ncc(C(=O)Nc3cc(Cl)ccc3Cl)c2C2CCNCC2)cc1	-1%	0	?	23µM*	23µM*	-5%
CC(C)NC(=O)c1nn(C)c2ccccc12	12%	-29	13%	-14%	2%	7%
COc1ccc(Nc2ccc3cc(S(=O)(=O)N4CCCC4)ccc3n2)cc1Cl	nt	nt	nt	21µM*	21µM*	nt
Cc1ccc(S(=O)(=O)N2CCC(=O)N(C(COCc3cccc(Cl)c3)C(C)C)CC2)cc1 (centres undefined)	-2%	14	3%	21µM*	?	-9%
COCCn1ccc2c(OCC(=O)Nc3cccc(NC(C)=O)c3)cccc2c1=O	-5%	-14	-1%	-25%	-23%	-6%
SMILES	HT1080-NT tox	IL1B secr inh	HT1080 IDH1KD tx	DT40 TDP1 no CPT	DT40 TDP1 CPT	uPA surface inh
Cc1ccc(NC(=O)NCCc2c(C)nn(C)c2C)cc1Cl	nt	nt	nt	23µM*	?	nt
CCN(C(=O)COC(=O)c1cc([N+](=O)[O-])ccc1N1CCOCC1)c1ccccc1	1%	-1	?	15µM*	?	-2%
COc1ccc(CN2CCN(C(=O)CCC(=O)Nc3nnc(CC(C)C)s3)CC2)cc1F	-5%	9	0%	4.6µM*	3.3µM*	8%
COc1ccc(C(C(=O)NCCC(C)C)N(CCO)C(=O)c2snc(C(N)=O)c2N)cc1 (centres undefined)	-1%	-22	-1%	-4%	-14%	14%
Cn1nc([N+](=O)[O-])nc1Oc1ccccc1	15%	0	8%	2%	-3%	nt
COc1cc(/C=C/C(=O)OCC(=O)N2CCC(Cc3ccccc3)CC2)ccc1O	-29%	-70*	?	15µM*	?	-12%
Brc1ccc(-c2nc3c4ccccc4ccn3c2Cc2ccccc2)cc1	-2%	53	-1%	8.2µM*	16µM*	nt
Cc1ccccc1-c1ncc(CN2CCN(C3CCCC3)C(CCO)C2)cn1 (centres undefined)	3%	6	-1%	-11%	-10%	5%
C#CCOCC1CN(C)C(=O)O1 (centres undefined)	0%	-12	-1%	2%	-1%	nt
O=C1CC(c2ccccc2)Cc2nc(N3CCc4ccccc4C3)ncc21 (centres undefined)	-7%	8	-2%	?	?	3%
Cc1ccc(SCc2cc(=O)[nH]c(Nc3nc(C)c4cccc(C)c4n3)n2)cc1	-8%	6	-1%	16µM*	?	8%
O=C(COC(=O)c1cccc2c1C(=O)c1ccccc1C2=O)NC1CCCCC1	?	-132*	?	?	?	-5%
COc1cc(CN(C)C(C)C(=O)Nc2ccc([N+](=O)[O-])cc2Cl)ccc1OC(F)F (centres undefined)	-6%	-14	3%	?	?	5%
